# Among all 39,000 compounds or so, about 3,300 (8.5%) were called active. The sample as a whole holds a higher share of actives than the screen did.
# Test system: HepG2
# Assay: cytotoxicity call (relative viability < 0.9)
# Details: 10 µM
row,Structure (SMILES),cytotoxicity call
1,C[C@H](CO)N1C[C@H](C)[C@@H](CN(C)S(=O)(=O)c2cn(C)cn2)Oc2c(NC(=O)c3nc4ccccc4s3)cccc2C1=O,inactive
2,C[C@@H]1CN([C@H](C)CO)C(=O)c2cccc(NC(=O)C3CC3)c2O[C@@H]1CN(C)S(=O)(=O)c1ccc(F)cc1,inactive
3,C[C@@H]1CN([C@@H](C)CO)C(=O)Cc2cc(NC(=O)NC3CCCCC3)ccc2O[C@H]1CN(C)Cc1ccc(C(F)(F)F)cc1,inactive
4,CNC[C@H]1Oc2cc(C#CC(C)(C)O)ccc2S(=O)(=O)N([C@H](C)CO)C[C@H]1C,inactive
5,Cc1ccc(S(=O)(=O)Nc2ccc3c(c2)CC(=O)N([C@@H](C)CO)C[C@@H](C)[C@H](CN(C)Cc2ccc(Cl)c(Cl)c2)O3)cc1,inactive
6,C[C@@H]1CN([C@H](C)CO)C(=O)c2cc(NC(=O)Cn3cnnn3)ccc2O[C@H]1CN(C)S(=O)(=O)c1cn(C)cn1,inactive
7,Cc1ccc(NC(=O)n2c3ccccc3c3ccccc32)cc1,active
8,C[C@@H]1CN([C@@H](C)CO)C(=O)c2cc(C#Cc3ccccc3)cnc2O[C@H]1CN(C)S(=O)(=O)c1ccccc1F,active
9,C[C@@H]1CN([C@H](C)CO)C(=O)Cc2cc(NC(=O)Nc3ccc4c(c3)OCO4)ccc2O[C@@H]1CN(C)Cc1ccc(Oc2ccccc2)cc1,active
10,C[C@H]1CCCCO[C@H](CN(C)Cc2ccc3c(c2)OCO3)[C@@H](C)CN([C@@H](C)CO)C(=O)c2cc(NC(=O)Nc3ccccc3)ccc2O1,inactive
11,COc1ccc2c3c([nH]c2c1)[C@H](CO)N(C[C@]13CN(CCc2ccccc2)C1)C(=O)CN1CCOCC1,inactive
12,COc1cc2c(cc1OC)CN(C(=O)[C@@H]1[C@H]3C(=O)O[C@H](c4ccccc4)[C@H](c4ccccc4)N3[C@H](c3ccc(O)cc3)[C@@]13C(=O)Nc1ccc(C#CC4(O)CCCCCC4)cc13)CC2,inactive
13,C[C@@H]1CN([C@H](C)CO)C(=O)Cc2cc(NS(=O)(=O)c3ccc(F)cc3)ccc2O[C@H]1CN(C)Cc1ccc(Oc2ccccc2)cc1,active
14,OC[C@H]1O[C@H](C#Cc2ccccc2)C=C[C@@H]1O,inactive
15,NNS(=O)(=O)c1ccc(Cl)cc1,inactive
16,COCC#Cc1cnc2c(c1)C(=O)N([C@@H](C)CO)C[C@@H](C)[C@H](CN(C)S(=O)(=O)c1cccc(OC)c1)O2,inactive
17,NC[C@H](c1ccco1)N1CCCCCC1,inactive
18,C[C@H](CO)N1C[C@H](C)[C@@H](CN(C)S(=O)(=O)c2ccccc2F)Oc2ncc(C#Cc3ccncc3)cc2C1=O,inactive
19,C[n+]1cc2c3c(ccc2c2ccc4cc5c(cc4c21)OCO5)OCO3.[Cl-],active
20,C[C@H](CO)N1C[C@H](C)[C@H](CN(C)Cc2ccc(-c3ccccc3)cc2)Oc2ccc(NC(=O)CCC(F)(F)F)cc2CC1=O,inactive
21,C[C@@H]1CN([C@@H](C)CO)C(=O)c2cc(NC(=O)Cc3ccccc3)ccc2O[C@@H](C)CCCCO[C@@H]1CN(C)Cc1ccccc1,inactive
22,CO[C@@H](CN(C)C(=O)C1CCOCC1)[C@@H](C)CN(C(=O)Nc1ccc(C(F)(F)F)cc1)[C@@H](C)CO,inactive

row,Structure (SMILES),cytotoxicity call
1,C[C@H](CO)N1C[C@H](C)[C@H](CN(C)Cc2ccc(C(F)(F)F)cc2)Oc2c(NC(=O)CCCCCC(=O)Nc3ccccc3N)cccc2C1=O,inactive
2,Cn1cc(CN2CCC(C(=O)N[C@@H](c3ccc(F)cc3)c3ccc4ccccc4n3)CC2)c2ccccc21,active
3,COCC(=O)Nc1ccc2c(c1)C(=O)N(C)C[C@@H](OC)[C@H](C)CN(Cc1ccccc1OC)[C@H](C)CO2,inactive
4,C[C@H]1CN([C@@H](C)CO)C(=O)c2cc(C#CCc3ccccc3)cnc2O[C@H]1CN(C)C(=O)Cc1cccnc1,inactive
5,C[C@@]1(O)N(CC(=O)O)C(=O)OC12CCCCC2,inactive
6,Cc1ccc(S(=O)(=O)N2C[C@H](O)COC[C@H]3O[C@@H](CC(=O)N[C@H]4CCN(Cc5ccccc5)C4)CC[C@@H]32)cc1,inactive
7,C[C@@H]1CCCCO[C@H](CN(C)C(=O)CCC(F)(F)F)[C@H](C)CN([C@@H](C)CO)C(=O)c2cc(NS(=O)(=O)c3ccccc3)ccc2O1,inactive
8,C[C@@H]1CN([C@H](C)CO)C(=O)c2cc(NC(=O)Nc3cccc4ccccc34)ccc2O[C@H]1CN(C)C(=O)Nc1ccc(F)cc1,inactive
9,CC(C)NCC(O)c1cc(O)cc(O)c1 (centres undefined),active
10,C[C@H](CO)N1C[C@H](C)[C@H](CN(C)Cc2ccc(Oc3ccccc3)cc2)Oc2ccc(NC(=O)Nc3ccc(F)cc3)cc2C1=O,active
11,O=C(C[C@@H]1CC[C@H](NC(=O)Cc2ccccn2)[C@@H](CO)O1)NCCCN1CCOCC1,inactive
12,C[C@@]1(F)[C@H](O)[C@@H](CO)O[C@H]1n1ccc(N)nc1=O,inactive
13,CC1C(=O)CCC2C1(C)CCC1C2(C)CCC2(C)C3CC(C)(C)CCC3(C)CCC12C (centres undefined),inactive
14,C[C@@H]1CN([C@H](C)CO)C(=O)c2cc(NC(=O)Cn3cnnn3)ccc2O[C@@H]1CN(C)CC1CC1,inactive
15,C[C@H](CO)N1C[C@H](C)[C@@H](CN(C)C(=O)C2CC2)Oc2ncc(-c3ccc(C(=O)N(C)C)cc3)cc2C1=O,inactive
16,COc1cccc(-c2ccc3c(c2)O[C@@H](CN(C)C(=O)C2CC2)[C@@H](C)CN([C@H](C)CO)S3(=O)=O)c1,inactive
17,C[C@@H]1CN([C@@H](C)CO)C(=O)CCCn2nncc2CO[C@H]1CN(C)S(=O)(=O)c1ccc(Cl)cc1,inactive
18,C[C@H]1CN([C@@H](C)CO)C(=O)c2cc(NC(=O)Nc3ccc(F)cc3)ccc2O[C@@H]1CN(C)Cc1ccc(C(F)(F)F)cc1,inactive
19,COc1ccc(C(N)=O)cc1,inactive
20,C[C@@H]1CCCCO[C@H](CN(C)S(=O)(=O)c2ccc(F)cc2)[C@H](C)CN([C@@H](C)CO)C(=O)c2cc(NC(=O)CCC(F)(F)F)ccc2O1,inactive
21,CCC[C@@H](O)C#Cc1cnc2c(c1)C(=O)N([C@H](C)CO)C[C@H](C)[C@H](CN(C)S(=O)(=O)c1ccccc1)O2,inactive
22,CCCCCCCCCCCCCCCCCCCCCCCCCCCCO,inactive
